A selection: hits, their analogues and other compounds. The true share with any hit is near 12%.
BAZ2B block – blocks human BAZ2B; hit rate 4.4% among 360,000; Potency, µM (series often up to 114 µM), without a hit: at the highest dose activity change, negative = inhibition, usual class: inhibitors; Q9UIF8; AlphaScreen BAZ2B-H3K14Ac peptide displacement; AID 504333; note: % is set by controls: 0 for no effect and ±100 for the full control effect; nearly all actives have a fitted effect of over 60% in size
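AlphaScreen displacement of biotin-H3(5-23)K14Ac peptide (50 nM final) from BAZ2B (50 nM final) in PBS pH 7.4, 0.01% Tween-20; complex preformed 30 min RT, then compounds (top 110 uM) 30 min RT, beads 20 min dark.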
JMJD2A Tudor inh – inhibitors of human JMJD2A Tudor domain; O75164; AlphaScreen JMJD2A-Tudor / H3K4me3 peptide binding; Potency, µM (highest dose often 114 µM), without a hit: at the top dose activity change, negative = inhibition, actives largely listed as inhibitors; hit rate 4.4% among 390,000; AID 504339; note: % is set by controls: 0 for no effect and ±100 for the full control effect; nearly all actives have a fitted effect of over 50% in size
G9a block – inhibitors of human histone lysine methyltransferase G9a; G9a H3K9 monomethylation, AlphaScreen, 2 h; hit rate 8.8% among 350,000; Potency, µM (top dose mostly 102 µM), without a hit: top-dose activity, negative = inhibition, actives largely listed as inhibitors; AID 504332; Q96KQ7; note: % is set by controls: 0 for no effect and ±100 for the full control effect; nearly all actives have a fitted effect of over 75% in size
Target sequence (Q96KQ7 913-1193 limits assumed): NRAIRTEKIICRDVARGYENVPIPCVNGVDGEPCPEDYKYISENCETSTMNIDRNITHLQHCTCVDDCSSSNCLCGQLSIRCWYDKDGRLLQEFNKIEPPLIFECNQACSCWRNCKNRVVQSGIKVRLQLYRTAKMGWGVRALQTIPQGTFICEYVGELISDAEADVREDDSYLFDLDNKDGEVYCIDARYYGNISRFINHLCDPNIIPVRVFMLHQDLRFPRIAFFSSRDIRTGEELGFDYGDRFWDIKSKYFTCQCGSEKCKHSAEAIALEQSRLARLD
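Readings reflect AlphaScreen signal from monomethyl-H3K9 antibody detection. HMT at 20 nM; substrate b-H3K9 500 nM; cofactor SAM 20 uM; 2 h RT reaction; compounds tested as titrations in qHTS with 15 min preincubation.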
Sfp inh – Sfp phosphopantetheinyl transferase inhibition; Q9F4F7; Potency, µM, for the others: largest response in the series, negative = inhibition, hits mostly inhibitors; hit rate 3.5% among 310,000; Biochemical Sfp PPTase activity, qHTS;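 note: the enzyme is Sfp with the accession as filed and its product quenches rhodamine fluorescence; 0% = enzyme reaction without inhibitor and -100% = no enzyme wells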
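With Hepes-Na pH 7.6 buffer containing 10 mM MgCl2, Sfp (15 nM) modified BHQ-2-YbbR (12.5 uM) using rhodamine-CoA (5 uM). Two reads 30 minutes apart at 525/598 nm yielded each well's rate.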
HP1b binding inh – inhibitors of HP1-beta chromodomain binding to methylated histone tails. AlphaScreen HP1-beta / biotin-H3K9me3 peptide binding. Potency, µM (doses to about 114 µM), for inactives: at the highest dose activity change, negative = inhibition, hits mostly inhibitors. P83916. hit rate 0.56% among 390,000; note: nearly all actives have a fitted effect of over 70% in size
Target sequence (P83916 whole entry, looked up): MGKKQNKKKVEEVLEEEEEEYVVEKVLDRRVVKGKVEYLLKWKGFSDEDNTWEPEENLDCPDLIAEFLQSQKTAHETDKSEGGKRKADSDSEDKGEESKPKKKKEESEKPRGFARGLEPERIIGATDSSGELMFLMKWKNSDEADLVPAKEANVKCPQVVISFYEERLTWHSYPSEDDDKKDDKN
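AlphaScreen: HP1-beta (50 nM) preformed 30 min with biotin-H3(1-18)K9me3 peptide (50 nM) in PBS pH 7.4, 0.01% Tween-20. Compound added for 30 min at RT, then streptavidin donor/nickel chelate acceptor beads (10 ug/mL) for 30 min.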
* marks the source's active call; other numbers are inactive results; [ ] = dose if it differs, or a comment. Calls come from the whole dose curve; as a rule, active = well fitted curve in the direction sought with a large enough effect; inconclusive = small, poorly fitted or top-dose-only effect, or another doubt; inactive = no such curve, though single readings can be large; an effect the other way counts as inactive or inconclusive. Potency is the fitted concentration of half-maximal effect.

`Cc1cc(C)n2cc(CSCC(=O)O)nc2n1` gave BAZ2B block inconclusive, JMJD2A Tudor inh -10.4%, G9a block 44.7µM*, Sfp inh -29.8% and HP1b binding inh 17.6%.
Screening O=C(CN1C(=O)C2CC=CCC2C1=O)Nc1ccc(Br)cc1 (stereo not given) returned BAZ2B block -0.3%, JMJD2A Tudor inh -13.1%, G9a block -0.4%, Sfp inh 17.1% and HP1b binding inh 19.7%.
COc1ccc(C2c3sc(=O)[nH]c3SC3C4CCC(C4)C23)cc1OC (stereo not given) was read as BAZ2B block inconclusive, JMJD2A Tudor inh inconclusive, G9a block 8.91µM*, Sfp inh 2.3% and HP1b binding inh inconclusive.
`COc1ccccc1NS(=O)(=O)c1ccc(O)c(NC(=S)NCC2CCCO2)c1` (stereo not given) gave BAZ2B block -9.1%, JMJD2A Tudor inh -13.8%, Sfp inh 25.1µM* and HP1b binding inh inconclusive.
Screening COc1ccccc1CNc1nc2nc(C)c(Cl)c(C)n2n1 returned BAZ2B block -4.3%, JMJD2A Tudor inh -6.9%, G9a block -20.8%[59 µM] and HP1b binding inh 25.6%.
Screening CCC1=NN2C(=N)/C(=C\c3ccc(OCCOc4ccccc4)c(OC)c3)C(=O)N=C2S1 returned BAZ2B block -4.3%, G9a block -73.3% and Sfp inh 12.0%.
`CC(=O)c1cccc(NC(=O)/C(=C/c2ccco2)NC(=O)c2ccco2)c1` gave BAZ2B block 0.0%, JMJD2A Tudor inh -18.5%, G9a block 73.8%, Sfp inh 8.2% and HP1b binding inh 16.0%.
Screening CC(=O)Nc1ccc(S(=O)(=O)Oc2ccc(/C=N/NC(=O)c3ccc(Cl)cc3)cc2)cc1 returned BAZ2B block -23.4%, JMJD2A Tudor inh -1.4%, G9a block -6.0%[59 µM], Sfp inh 25.4% and HP1b binding inh 6.2%.
`N#C/C(=C\c1cccnc1)C(=O)NC1CCCCC1` gave BAZ2B block -0.9%, JMJD2A Tudor inh -2.6%, G9a block -4.6%[59 µM], Sfp inh -14.5% and HP1b binding inh 30.5%.
For CC(=O)Nc1ccc(S(=O)(=O)Nc2ccc(Nc3ccccc3)cc2)cc1 the results were BAZ2B block -36.7%, JMJD2A Tudor inh inconclusive, G9a block 39.8µM*, Sfp inh -1.7% and HP1b binding inh inconclusive.
C=CCN1C=C/C(=C\C=C(C#N)C#N)c2ccccc21 was read as BAZ2B block 3.16µM*, JMJD2A Tudor inh 22.4µM*, G9a block inconclusive, Sfp inh -0.2% and HP1b binding inh inconclusive.
Screening COc1cc2nc(Nc3cccc(C)c3)nc(N)c2cc1OC returned BAZ2B block -14.0%, JMJD2A Tudor inh -19.2%, G9a block -46.7%[59 µM] and HP1b binding inh 22.1%.
COc1ccc(-c2nc(CSCC(=O)NC3CCCc4ccccc43)c(C)o2)cc1OC (stereo not given) was read as BAZ2B block inconclusive, JMJD2A Tudor inh inconclusive, G9a block 44.7µM*, Sfp inh -10.6% and HP1b binding inh 14.7%.
Screening CC(C)=NNc1cc([N+](=O)[O-])cc2c1C(=O)N(C)S2=O (stereo not given) returned BAZ2B block -15.8%, JMJD2A Tudor inh -4.1%, G9a block 44.7µM*, Sfp inh 15.8µM* and HP1b binding inh 40.4%.
Screening CCOC(=O)c1ccc(Nc2ccc(-c3ccc(OC)c(OC)c3)nn2)cc1 returned JMJD2A Tudor inh 63.1µM*, G9a block inconclusive, Sfp inh 20.3% and HP1b binding inh 2.2%.
C/C(CC(=O)Nc1ccc([N+](=O)[O-])cc1)=N\NC(=O)c1ccccc1O was read as BAZ2B block -9.5%, JMJD2A Tudor inh -35.9%, G9a block 9.3%[0.501 µM], Sfp inh 18.9% and HP1b binding inh 0.4%.
For CCC(=O)Nc1ccc(N2CCC(C)CC2)cc1 the results were BAZ2B block -6.8%, JMJD2A Tudor inh -16.1%, G9a block 8.91µM*, Sfp inh 3.0% and HP1b binding inh 25.2%.
Screening COc1ccc(C2=NN(C(=O)c3ccncc3)C(c3ccccc3O)C2)cc1 (stereo not given) returned BAZ2B block -28.1%, JMJD2A Tudor inh -23.9%, G9a block inconclusive, Sfp inh 14.1µM* and HP1b binding inh -5.0%.
Screening c1ccc(-c2nn[nH]n2)nc1 returned BAZ2B block 5.62µM*, JMJD2A Tudor inh 7.08µM*, Sfp inh 56.2µM* and HP1b binding inh 26.9%.
